Bioassay records as filed in PubChem BioAssay.
Only some compounds are listed: those with a hit (about 2.9% of all), similar ones and a draw of the others.
Mtb BioA inh – M. tuberculosis BioA enzyme inhibitors, primary screen, biochemical, plate reader, single point, HTS. AID 602481, 2012. purified M. tuberculosis BioA enzyme. inhibition, % at 9.99 µM. actives 0.096% (n = 360,000); in the data active = inhibition above about 40%
FBA Mtb inh – Mtb FBA enzyme inhibitors, primary screen, biochemical, fluorescence, strain H37Rv. purified M. tuberculosis FBA, fluorescence read-out. Fructose-bisphosphate aldolase (Mycobacterium tuberculosis (strain ATCC 25618 / H37Rv)), …. inhibition, % at 1 µM. actives 2.3% (n = 360,000); in the data active = inhibition above about 27%;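 note: 0% = vehicle and 100% = reference inhibitor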
Target sequence (P9WQA3 whole entry, looked up): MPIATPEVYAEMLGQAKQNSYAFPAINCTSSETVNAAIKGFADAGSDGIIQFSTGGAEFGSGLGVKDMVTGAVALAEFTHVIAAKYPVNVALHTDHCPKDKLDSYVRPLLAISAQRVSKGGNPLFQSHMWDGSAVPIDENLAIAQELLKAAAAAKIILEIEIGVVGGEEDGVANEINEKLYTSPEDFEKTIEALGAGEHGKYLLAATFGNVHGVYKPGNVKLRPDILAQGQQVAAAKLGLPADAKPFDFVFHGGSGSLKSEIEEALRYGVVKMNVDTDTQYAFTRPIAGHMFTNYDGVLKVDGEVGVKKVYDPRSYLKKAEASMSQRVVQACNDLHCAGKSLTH
FadD28 binding – inhibitors of FadD28 bisubstrate probe binding, primary screen, biochemical, fluorescence polarization, single point; actives 0.22% (n = 360,000); Mycobacterium tuberculosis FadD28 fatty-acid-AMP ligase; AID 588549, 2011; inhibition, % at 12.5 µM; in the data active = inhibition above about 8.5%, passing the limit was not always enough
GDH-TPI counter – GDH-TPI coupling enzyme inhibitors, primary screen, artefact control for M. tuberculosis FBA inhibitor project, biochemical, absorbance, full deck. inhibition, % at 4.8 µM. actives 1.2% (n = 360,000). GDH-TPI coupled enzyme counterscreen, NADH absorbance; in the data active = inhibition above about 30%;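 note: 0% = DMSO wells and 100% = wells lacking the enzyme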
Mtb hypoxia rep – PubChem AID 1159583. actives 0.1% (n = 300,000). fluorescence inhibition, % (test concentration not listed). M. tuberculosis hypoxia-regulated fluorescent reporter, fluorescence; in the data active = fluorescence inhibition mostly above about 23%, no sharp cut-off; inactive = mostly below about 17%
An asterisk follows results filed as active; ? = inconclusive; . = not tested or not shown; + = active, no number.

SMILES	Mtb BioA inh	FBA Mtb inh	FadD28 binding	GDH-TPI counter	Mtb hypoxia rep
Cc1ccc(-n2c(O)c(/C=N/N3CCOCC3)c(=O)[nH]c2=S)cc1	.	-2	0	25	4
CCOCCCn1c(=NC(=O)c2cccs2)c(C#N)cc2c(=O)n3ccccc3nc21	-2	+	-3	10	14
COc1ccc(/C=N/Nc2nn3cnnc3c3ccccc23)cc1	.	-3	-4	35*	.
C[C@@H]1CN([C@H](C)CO)C(=O)c2cc(C#CC(C)(C)O)cnc2O[C@@H]1CN(C)C(=O)c1ccccc1F	4	.	.	.	.
Cc1c(C(=O)Nc2nc3ccccc3[nH]2)oc2ccc(Br)cc12	2	3	0	4	7
COc1ccc2[nH]c(C(=O)Nc3ccc(F)cc3Br)cc2c1	0	6	-2	32*	7
CCOc1cccc(-c2c(C(=O)N/N=C/c3sccc3C)nnn2-c2nonc2N)c1	-1	-1	-21	32*	.
COc1ccc2[nH]c(C(=O)NCCN3CCCCC3)cc2c1	.	.	.	.	-11
CNC[C@@H]1Oc2ccc(NS(=O)(=O)c3ccc(Cl)cc3)cc2CC(=O)N([C@@H](C)CO)C[C@H]1C	0	.	.	.	.
COc1ccc(/C=N/NC(=O)CN(Cc2ccccc2)S(=O)(=O)c2ccc3c(c2)OCCO3)cc1	.	0	-2	2	.
CN1CCSc2ccc(C(=O)NCc3ccccc3F)cc21	0	137*	-2	4	5
Cc1c(C(=O)N2CC3(CC(c4cccc(NC(=O)C5CCC(=O)N5)c4)=NO3)CC2C(N)=O)cc([N+](=O)[O-])cc1[N+](=O)[O-] (stereo not given)	.	.	.	.	-5
Cc1ccc(S(=O)(=O)N2CC(C(=O)O)=CCC2c2ccc3c(c2)OCO3)cc1 (stereo not given)	.	.	.	.	4
CCc1cc2c(=O)c(Oc3ccccc3)c(C)oc2cc1O	.	186*	-2	18	-1
CC(=O)Nc1ccc(N/C=C/C(=O)C(C)(C)C)cc1	0	2	-1	42*	-1
CC(C)(C)c1ccc(C(=O)Nc2cccc(S(=O)(=O)NC3=NCCC3)c2)cc1	1	-2	-1	0	0
Cc1ccccc1C(=O)NN=Cc1ccncc1	.	.	.	.	7
CCc1cc(C(=O)N2CCCC(C(=O)c3cccc(OC(C)C)c3)C2)n(C)n1 (stereo not given)	1	0	-6	-7	8
CS(=O)(=O)Nc1ccc(C2=NN(C(=O)c3ccco3)C(c3cccc(F)c3)C2)cc1 (stereo not given)	30	3	-3	31*	-2
COc1ccc(CNc2oc(-c3cccc4ccccc34)nc2P(=O)(OC)OC)cc1	-1	+	-3	7	-3
COc1ccc(C2CC(c3ccc(Cl)cc3)=NN2c2ccc(S(N)(=O)=O)cc2)cc1 (stereo not given)	-1	+	-3	6	1
COc1ccc(C=CC(=O)c2ccc3cc(OC)c(OC)cc3c2)cc1OC	0	-4	-10	31*	.
COc1ccc(S(=O)(=O)N[C@H]2CC[C@H](CCn3cc(-c4cccc(F)c4)nn3)O[C@H]2CO)cc1	2	.	.	.	.
COc1ccccc1OCCn1cc(/C=N/NC(=O)c2ccncc2)c2ccccc21	1	-1	-2	54*	.
Cc1ccc(NC(=O)/C(=C\c2ccc3c(c2)OCO3)NC(=O)c2ccco2)cc1	-1	0	2	40*	3
SMILES	Mtb BioA inh	FBA Mtb inh	FadD28 binding	GDH-TPI counter	Mtb hypoxia rep
Cc1ccccc1CS(=O)(=O)CC(O)CN1CCCC1=O (stereo not given)	0	+	-2	0	4
COCCCNC(=O)c1c(N)n(-c2cccc(S(N)(=O)=O)c2)c2nc3ccccc3nc12	1	138*	-3	2	-6
COc1ccc(-c2c(-c3cc(OC)cc(OC)c3)n(C)c3ccc(-c4ccc5cc[nH]c5c4)cc23)cc1	-2	114*	-3	35*	3
Cn1c(/C=N/NC(=O)c2ccccc2)nc2ccccc21	-2	8	-3	47*	.
CCOc1c2ccc(C(=O)NCc3ccccc3OC)cc2nn1CC	-3	47*	2	-1	2
O=C(N/N=C/c1ccc(N2CCOCC2)s1)c1ccc(O)cc1	-6	1	0	34*	.
O=C(CNC(=O)c1ccncc1)N/N=C/c1ccc(O)cc1O	-2	0	-2	39*	.
O=[N+]([O-])c1ccc(CNc2ccc(Cl)cc2)s1	5	1	10*	13	16
O=C(NCCCN1CCOCC1)c1cc(-c2ccc(F)cc2)nc2ccccc12	0	11	1	5	7
CCOc1ccc(N2C(=O)NC(=O)C(=Cc3ccc(N4CCCCC4)o3)C2=O)cc1	.	.	.	.	40*
CC(=NNC(=O)c1cc(-c2cccc([N+](=O)[O-])c2)n[nH]1)c1ccc(Cl)cc1	.	.	.	.	-2
COc1ccc(C(=O)c2c[nH]c(C(=O)NCCCn3ccnc3)c2)cc1	.	2	-1	1	2
Cc1cc(C(=O)O)ccc1-c1ccc(/C=N/n2cnnc2)o1	2	6	-4	50*	.
Cc1cc(=O)n2ccccc2c1C#N	2	+	-1	25	-4
CC(C)NC(=O)N(C)C[C@@H]1Oc2ccc(NS(=O)(=O)c3ccc(Cl)cc3)cc2CC(=O)N([C@@H](C)CO)C[C@@H]1C	4	.	.	.	.
CCC(=Nc1ccccc1O)C1=C(O)CC(c2ccccc2)CC1=O (stereo not given)	-1	2	0	1	70*
CCc1cc(=O)oc2c3c(cc(OCC(=O)NCCCn4ccnc4)c12)OC(C)(C)CC3	?	164*	-2	5	.
COc1cc(/C=N/N=C(\N)c2nonc2N)cc(OC)c1O	.	-2	-2	36*	.
COc1ccccc1CN1[C@@H]2c3ccc(C4=CCCCC4)c(=O)n3C[C@H]1[C@H](CO)[C@H]2C(=O)N(C)C	-1	.	.	.	.
C[C@@H]1CCCCO[C@H](CN(C)C(=O)NC2CCCCC2)[C@@H](C)CN([C@H](C)CO)C(=O)c2cc(NC(=O)CCCN(C)C)ccc2O1	6	.	.	.	.
O=[N+]([O-])c1nn(-c2ccc(Cl)cc2)n(O)c1=NCc1cccnc1	-1	3	-1	14	.
COc1ccc(-c2nc(C#N)c(N3CCOCC3)o2)cc1OC	2	+	-4	12	-7
COc1cc(C=NNC(=O)c2c(C)nc3cc(C)ccn23)ccc1O	.	.	.	.	13
CN(C)C=Nc1nc2nccc(-c3cccc(Cl)c3)n2n1	.	.	.	.	3
CC(=O)c1ccc(N/N=C2/CCCNC2=O)cc1	4	-2	0	36*	.
CCCc1nc2ccc(NC(C)=O)cc2c(=O)n1Cc1ccccc1Cl	-1	1	0	11	-3
